Tests used:
[1] = target: Mitogen-activated protein kinase 3 (Homo sapiens) (UniProt P27361); conditions: at 1 µM;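 note: values are mean percent inhibition of MAPK3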
[2] = target: SRSF protein kinase 3 (Homo sapiens) (UniProt Q9UPE1); conditions: at 0.1 µM
[3] = target: SRSF protein kinase 3 (Homo sapiens) (UniProt Q9UPE1); conditions: at 1 µM
[4] = target: Mitogen-activated protein kinase 14 (Homo sapiens) (UniProt Q16539); conditions: at 0.1 µM
[5] = target: Mitogen-activated protein kinase 14 (Homo sapiens) (UniProt Q16539); conditions: at 1 µM
[6] = target: Mitogen-activated protein kinase 11 (Homo sapiens) (UniProt Q15759); conditions: at 0.1 µM
[7] = target: Mitogen-activated protein kinase 11 (Homo sapiens) (UniProt Q15759); conditions: at 1 µM
[8] = target: T1, Mitogen-activated protein kinase 13 (Homo sapiens) (UniProt O15264); conditions: at 0.1 µM
T1 sequence (whole entry): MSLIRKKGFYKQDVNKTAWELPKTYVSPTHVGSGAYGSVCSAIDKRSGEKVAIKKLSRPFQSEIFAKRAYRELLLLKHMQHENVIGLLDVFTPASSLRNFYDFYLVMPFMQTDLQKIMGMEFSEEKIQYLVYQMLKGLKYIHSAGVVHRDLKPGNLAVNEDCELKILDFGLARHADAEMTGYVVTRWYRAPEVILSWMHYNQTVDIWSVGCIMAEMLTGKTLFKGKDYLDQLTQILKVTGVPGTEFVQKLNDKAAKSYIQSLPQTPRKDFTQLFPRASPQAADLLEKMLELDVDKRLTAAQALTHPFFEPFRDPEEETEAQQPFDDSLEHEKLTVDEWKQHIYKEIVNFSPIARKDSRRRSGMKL

[9] = target: T1, Mitogen-activated protein kinase 13 (Homo sapiens); conditions: at 1 µM
[10] = target: T2, Mitogen-activated protein kinase 12 (Homo sapiens) (UniProt P53778); conditions: at 0.1 µM
T2 sequence (whole entry): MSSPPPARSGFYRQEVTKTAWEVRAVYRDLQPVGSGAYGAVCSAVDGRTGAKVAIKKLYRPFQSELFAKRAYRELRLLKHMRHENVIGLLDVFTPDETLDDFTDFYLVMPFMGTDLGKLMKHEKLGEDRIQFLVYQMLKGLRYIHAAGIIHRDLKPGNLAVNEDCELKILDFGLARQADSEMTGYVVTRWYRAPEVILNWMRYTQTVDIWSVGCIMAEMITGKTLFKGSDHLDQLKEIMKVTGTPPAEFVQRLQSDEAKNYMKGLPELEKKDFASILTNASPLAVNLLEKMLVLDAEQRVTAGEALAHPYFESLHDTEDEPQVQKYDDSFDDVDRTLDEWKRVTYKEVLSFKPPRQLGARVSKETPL

[11] = target: T2, Mitogen-activated protein kinase 12 (Homo sapiens); conditions: at 1 µM
[12] = target: SRSF protein kinase 1 (Homo sapiens) (UniProt Q96SB4); conditions: at 0.1 µM
[13] = target: SRSF protein kinase 1 (Homo sapiens) (UniProt Q96SB4); conditions: at 1 µM
[14] = target: Phosphatidylinositol 4,5-bisphosphate 3-kinase catalytic subunit alpha isoform (Homo sapiens) (UniProt P42336); conditions: at 0.1 µM
[15] = target: Phosphatidylinositol 4,5-bisphosphate 3-kinase catalytic subunit alpha isoform (Homo sapiens) (UniProt P42336); conditions: at 1 µM
[16] = target: T3, Phosphatidylinositol 4,5-bisphosphate 3-kinase catalytic subunit delta isoform (Homo sapiens) (UniProt O00329); conditions: at 0.1 µM
T3 sequence (whole entry): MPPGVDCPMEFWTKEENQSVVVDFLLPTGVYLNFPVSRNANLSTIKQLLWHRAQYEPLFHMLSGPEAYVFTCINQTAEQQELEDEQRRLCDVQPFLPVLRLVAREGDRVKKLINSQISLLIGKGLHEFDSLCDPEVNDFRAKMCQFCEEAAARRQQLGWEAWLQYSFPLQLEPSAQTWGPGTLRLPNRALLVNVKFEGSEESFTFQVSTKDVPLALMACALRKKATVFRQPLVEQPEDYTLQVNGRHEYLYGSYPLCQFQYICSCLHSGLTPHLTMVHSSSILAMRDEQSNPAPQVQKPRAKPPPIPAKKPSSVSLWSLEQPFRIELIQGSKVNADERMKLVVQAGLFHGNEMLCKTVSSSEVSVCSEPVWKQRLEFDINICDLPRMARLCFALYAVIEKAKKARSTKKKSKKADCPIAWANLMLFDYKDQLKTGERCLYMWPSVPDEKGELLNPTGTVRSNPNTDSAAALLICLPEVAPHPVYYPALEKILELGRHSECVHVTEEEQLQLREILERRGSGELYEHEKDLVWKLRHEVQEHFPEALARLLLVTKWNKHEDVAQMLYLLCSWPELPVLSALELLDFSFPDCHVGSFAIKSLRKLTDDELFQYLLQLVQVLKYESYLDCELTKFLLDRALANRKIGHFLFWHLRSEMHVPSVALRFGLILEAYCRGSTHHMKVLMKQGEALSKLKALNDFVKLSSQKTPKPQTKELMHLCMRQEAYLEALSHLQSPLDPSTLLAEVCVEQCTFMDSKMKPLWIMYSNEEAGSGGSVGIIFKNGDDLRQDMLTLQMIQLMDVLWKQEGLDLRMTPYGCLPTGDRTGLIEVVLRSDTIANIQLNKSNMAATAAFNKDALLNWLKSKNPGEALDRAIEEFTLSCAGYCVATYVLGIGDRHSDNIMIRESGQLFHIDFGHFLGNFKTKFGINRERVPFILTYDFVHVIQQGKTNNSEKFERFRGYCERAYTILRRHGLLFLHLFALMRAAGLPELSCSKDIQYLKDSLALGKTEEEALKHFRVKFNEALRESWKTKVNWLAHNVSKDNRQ

[17] = target: T3, Phosphatidylinositol 4,5-bisphosphate 3-kinase catalytic subunit delta isoform (Homo sapiens); conditions: at 1 µM
[18] = target: Phosphatidylinositol 4-kinase beta (Homo sapiens) (UniProt Q9UBF8); conditions: at 0.1 µM
[19] = target: Phosphatidylinositol 4-kinase beta (Homo sapiens) (UniProt Q9UBF8); conditions: at 1 µM
[20] = target: Sphingosine kinase 1 (Homo sapiens) (UniProt Q9NYA1); conditions: at 0.1 µM;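 note: mean percent inhibition of SPHK1 activity, measured within the GSK PKIS screening panel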
Sequence of Sphingosine kinase 1 (Homo sapiens) (Q9NYA1 whole entry): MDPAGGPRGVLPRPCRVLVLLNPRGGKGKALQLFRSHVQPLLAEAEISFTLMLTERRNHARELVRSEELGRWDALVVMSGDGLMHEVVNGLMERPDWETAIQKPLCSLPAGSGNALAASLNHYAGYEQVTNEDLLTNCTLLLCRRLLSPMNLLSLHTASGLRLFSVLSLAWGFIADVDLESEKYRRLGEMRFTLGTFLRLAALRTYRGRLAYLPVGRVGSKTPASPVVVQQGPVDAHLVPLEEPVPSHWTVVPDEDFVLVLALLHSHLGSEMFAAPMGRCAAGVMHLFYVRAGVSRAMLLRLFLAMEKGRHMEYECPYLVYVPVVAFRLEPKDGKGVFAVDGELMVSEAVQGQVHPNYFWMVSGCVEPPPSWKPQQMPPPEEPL

Sequence of Mitogen-activated protein kinase 3 (Homo sapiens) (P27361 whole entry): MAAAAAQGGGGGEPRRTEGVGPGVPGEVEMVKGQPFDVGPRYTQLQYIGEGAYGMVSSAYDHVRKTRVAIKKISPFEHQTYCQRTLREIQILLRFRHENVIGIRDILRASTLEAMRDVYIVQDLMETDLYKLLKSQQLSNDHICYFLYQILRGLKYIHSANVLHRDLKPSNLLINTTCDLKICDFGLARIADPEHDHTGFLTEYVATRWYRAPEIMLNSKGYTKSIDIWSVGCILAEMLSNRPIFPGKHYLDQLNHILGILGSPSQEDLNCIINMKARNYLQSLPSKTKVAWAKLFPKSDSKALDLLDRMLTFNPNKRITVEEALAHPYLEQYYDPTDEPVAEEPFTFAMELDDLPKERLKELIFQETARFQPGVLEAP
Sequence of SRSF protein kinase 3 (Homo sapiens) (Q9UPE1 whole entry): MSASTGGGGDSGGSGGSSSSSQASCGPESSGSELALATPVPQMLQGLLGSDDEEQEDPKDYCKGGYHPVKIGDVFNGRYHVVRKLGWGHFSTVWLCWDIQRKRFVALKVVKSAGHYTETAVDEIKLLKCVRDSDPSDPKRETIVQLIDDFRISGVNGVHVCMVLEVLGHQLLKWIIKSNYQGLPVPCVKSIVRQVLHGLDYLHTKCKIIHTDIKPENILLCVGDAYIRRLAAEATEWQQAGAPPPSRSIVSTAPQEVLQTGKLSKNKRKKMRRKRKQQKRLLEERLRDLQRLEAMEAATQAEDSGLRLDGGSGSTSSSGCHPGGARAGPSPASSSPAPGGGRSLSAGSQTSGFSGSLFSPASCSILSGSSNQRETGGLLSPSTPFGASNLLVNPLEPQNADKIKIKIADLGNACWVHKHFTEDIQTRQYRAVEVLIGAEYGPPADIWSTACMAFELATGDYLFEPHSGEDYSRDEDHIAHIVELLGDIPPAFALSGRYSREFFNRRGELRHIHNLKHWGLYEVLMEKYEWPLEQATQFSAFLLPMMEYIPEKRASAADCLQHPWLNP
Sequence of Mitogen-activated protein kinase 11 (Homo sapiens) (Q15759 whole entry): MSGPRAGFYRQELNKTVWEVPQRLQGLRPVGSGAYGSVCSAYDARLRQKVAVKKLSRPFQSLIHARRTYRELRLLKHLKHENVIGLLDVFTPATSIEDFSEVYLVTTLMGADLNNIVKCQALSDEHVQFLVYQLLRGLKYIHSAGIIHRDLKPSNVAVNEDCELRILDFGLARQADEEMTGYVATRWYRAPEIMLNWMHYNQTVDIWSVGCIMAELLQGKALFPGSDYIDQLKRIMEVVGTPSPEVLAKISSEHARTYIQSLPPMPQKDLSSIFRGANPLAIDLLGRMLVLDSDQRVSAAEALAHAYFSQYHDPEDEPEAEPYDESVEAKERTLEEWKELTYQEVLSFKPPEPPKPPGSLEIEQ
Sequence of SRSF protein kinase 1 (Homo sapiens) (Q96SB4 whole entry, canonical isoform): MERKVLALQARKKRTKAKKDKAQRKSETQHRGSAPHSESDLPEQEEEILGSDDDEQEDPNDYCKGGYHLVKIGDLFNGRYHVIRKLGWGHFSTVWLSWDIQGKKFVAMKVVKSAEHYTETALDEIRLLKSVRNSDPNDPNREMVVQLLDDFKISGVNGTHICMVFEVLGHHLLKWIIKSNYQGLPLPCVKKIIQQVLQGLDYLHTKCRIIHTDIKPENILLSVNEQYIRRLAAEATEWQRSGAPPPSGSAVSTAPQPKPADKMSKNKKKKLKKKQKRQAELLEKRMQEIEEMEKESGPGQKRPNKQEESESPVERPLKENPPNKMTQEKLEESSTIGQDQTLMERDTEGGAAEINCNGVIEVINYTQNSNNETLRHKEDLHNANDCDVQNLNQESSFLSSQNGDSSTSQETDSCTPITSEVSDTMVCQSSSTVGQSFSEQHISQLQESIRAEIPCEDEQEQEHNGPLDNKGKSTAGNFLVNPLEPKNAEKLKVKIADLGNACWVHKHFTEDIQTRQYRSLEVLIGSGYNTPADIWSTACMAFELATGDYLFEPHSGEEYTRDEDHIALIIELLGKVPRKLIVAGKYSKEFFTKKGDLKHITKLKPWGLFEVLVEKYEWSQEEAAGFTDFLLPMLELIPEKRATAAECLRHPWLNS
Sequence of Phosphatidylinositol 4,5-bisphosphate 3-kinase catalytic subunit alpha isoform (Homo sapiens) (P42336 whole entry, canonical isoform): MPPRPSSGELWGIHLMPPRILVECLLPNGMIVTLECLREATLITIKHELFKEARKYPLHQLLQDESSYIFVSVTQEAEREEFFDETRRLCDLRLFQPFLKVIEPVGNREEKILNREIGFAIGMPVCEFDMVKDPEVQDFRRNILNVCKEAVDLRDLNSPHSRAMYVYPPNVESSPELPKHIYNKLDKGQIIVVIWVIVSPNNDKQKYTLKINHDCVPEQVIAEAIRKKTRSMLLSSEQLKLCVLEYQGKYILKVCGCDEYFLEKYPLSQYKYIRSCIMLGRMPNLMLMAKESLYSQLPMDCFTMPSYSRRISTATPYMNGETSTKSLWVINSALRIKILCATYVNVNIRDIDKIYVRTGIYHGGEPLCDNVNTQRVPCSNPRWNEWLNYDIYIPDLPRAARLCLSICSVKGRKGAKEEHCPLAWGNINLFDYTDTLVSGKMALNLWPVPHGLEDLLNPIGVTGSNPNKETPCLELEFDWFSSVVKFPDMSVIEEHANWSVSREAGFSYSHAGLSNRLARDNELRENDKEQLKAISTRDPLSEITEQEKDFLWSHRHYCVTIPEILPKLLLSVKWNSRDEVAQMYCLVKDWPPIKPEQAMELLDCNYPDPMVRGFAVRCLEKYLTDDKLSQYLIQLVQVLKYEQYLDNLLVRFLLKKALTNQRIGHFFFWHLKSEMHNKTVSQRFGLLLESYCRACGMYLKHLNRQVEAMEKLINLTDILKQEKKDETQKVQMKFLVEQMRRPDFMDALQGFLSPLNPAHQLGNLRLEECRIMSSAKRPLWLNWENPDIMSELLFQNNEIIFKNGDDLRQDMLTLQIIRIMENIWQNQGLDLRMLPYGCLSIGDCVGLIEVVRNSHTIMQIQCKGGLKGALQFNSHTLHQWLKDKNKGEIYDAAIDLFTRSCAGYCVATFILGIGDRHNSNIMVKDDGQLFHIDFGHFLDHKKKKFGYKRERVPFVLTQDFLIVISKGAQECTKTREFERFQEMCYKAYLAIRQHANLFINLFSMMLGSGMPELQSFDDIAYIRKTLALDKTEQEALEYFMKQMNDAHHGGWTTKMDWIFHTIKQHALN
Sequence of Mitogen-activated protein kinase 14 (Homo sapiens) (Q16539 whole entry): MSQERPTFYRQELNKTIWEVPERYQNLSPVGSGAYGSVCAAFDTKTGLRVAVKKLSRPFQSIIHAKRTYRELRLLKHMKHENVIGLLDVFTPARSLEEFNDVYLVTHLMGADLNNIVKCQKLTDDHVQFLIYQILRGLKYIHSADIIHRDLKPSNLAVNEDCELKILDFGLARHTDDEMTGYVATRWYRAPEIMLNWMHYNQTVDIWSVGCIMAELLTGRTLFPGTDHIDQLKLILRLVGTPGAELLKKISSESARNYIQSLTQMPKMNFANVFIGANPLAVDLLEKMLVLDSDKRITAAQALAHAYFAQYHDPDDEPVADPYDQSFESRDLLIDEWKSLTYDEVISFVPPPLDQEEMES
Sequence of Phosphatidylinositol 4-kinase beta (Homo sapiens) (Q9UBF8 2-816 limits assumed): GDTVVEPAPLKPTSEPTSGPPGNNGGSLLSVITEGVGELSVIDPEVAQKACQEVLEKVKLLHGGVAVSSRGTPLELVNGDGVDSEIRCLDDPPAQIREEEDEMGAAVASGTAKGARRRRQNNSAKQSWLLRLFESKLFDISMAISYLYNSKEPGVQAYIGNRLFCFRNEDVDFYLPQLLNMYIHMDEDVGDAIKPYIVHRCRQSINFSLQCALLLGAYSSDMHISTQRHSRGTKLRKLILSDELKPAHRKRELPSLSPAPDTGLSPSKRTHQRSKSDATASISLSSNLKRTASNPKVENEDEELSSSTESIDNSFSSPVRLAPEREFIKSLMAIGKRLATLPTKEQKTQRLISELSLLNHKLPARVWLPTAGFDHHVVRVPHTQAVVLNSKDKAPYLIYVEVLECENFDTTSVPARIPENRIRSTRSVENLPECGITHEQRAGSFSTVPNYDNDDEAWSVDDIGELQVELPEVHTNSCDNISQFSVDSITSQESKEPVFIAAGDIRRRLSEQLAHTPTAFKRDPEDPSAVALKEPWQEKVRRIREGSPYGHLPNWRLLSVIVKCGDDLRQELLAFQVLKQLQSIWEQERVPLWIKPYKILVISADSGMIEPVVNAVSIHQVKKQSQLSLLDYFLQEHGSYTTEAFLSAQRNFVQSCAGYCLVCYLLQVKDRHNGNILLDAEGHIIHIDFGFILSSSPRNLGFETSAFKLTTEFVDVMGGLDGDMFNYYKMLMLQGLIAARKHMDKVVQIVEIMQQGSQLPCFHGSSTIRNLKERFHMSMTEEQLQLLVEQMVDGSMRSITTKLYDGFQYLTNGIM

Row | Compound | inhibition [1] [%] | inhibition [2] [%] | inhibition [3] [%] | inhibition [4] [%] | inhibition [5] [%] | inhibition [6] [%] | inhibition [7] [%] | inhibition [8] [%] | inhibition [9] [%] | inhibition [10] [%] | inhibition [11] [%] | inhibition [12] [%] | inhibition [13] [%] | inhibition [14] [%] | inhibition [15] [%] | inhibition [16] [%] | inhibition [17] [%] | inhibition [18] [%] | inhibition [19] [%] | inhibition [20] [%]
1 | Cc1cc(O)cc(C)c1/C=C/c1cncc(C(=O)N(C)C)c1 | 2.75 | 1.6 | 2.35 | 5.83 | 7.03 | 3.38 | 8.48 | 1.6 | 3.68 | 4.71 | 2.68 | -0.98 | -1.41 | 1.77 | 0.49 | 1.59 | 1.73 | -2.1 | 0.47 | -0.11
2 | COC(=O)Nc1nc2cc(Oc3ccc(NC(=O)Nc4cccc(Br)c4)cc3)ccc2[nH]1 | 3.83 | -0.78 | 1.64 | 7.25 | 17.1 | 7.96 | 17 | 2.44 | 0.89 | 2.07 | 1.52 | -2.5 | -2.45 | 0.99 | 8.57 | 1.03 | 7.1 | 0.03 | -5.6 | -1.27
3 | C[C@@H](Oc1cc(-n2cnc3ccc(OC[C@@H](O)CO)cc32)sc1C(N)=O)c1ccccc1Cl | -2.21 | -1.72 | 0.27 | 2.66 | 3.54 | -1.66 | 1.86 | -3.13 | -2.7 | -0.19 | -1.21 | -0.36 | -1.3 | -0.06 | 13.4 | 1.99 | 34.9 | 3.09 | -1.09 | -2.33
4 | CCn1c(-c2nonc2N)nc2ccc(F)cc21 | 7.45 | -2.41 | -1.12 | 5.24 | 8.37 | 7.69 | 9.2 | 2.3 | 6.26 | 3.81 | 3.36 | -1.22 | 2.61 | 4.99 | 4.15 | 3.09 | 2.96 | -0.18 | 6.29 | 0.88
5 | c1ccc(Nc2ncc(-c3ccccc3)o2)cc1 | 4.13 | -1.27 | -0.17 | 9.09 | 11.8 | 5.86 | 5.93 | 4.95 | 4.65 | 2.89 | 5.26 | -2.25 | -2.19 | 5.87 | 6.84 | 1.87 | 4.99 | 5.07 | -3.06 | 2.26
6 | Cc1ccc(C(=O)NC2CC2)cc1-c1ccc2[nH]ncc2c1 | -2.12 | 2.03 | -0.89 | 3.93 | 52.8 | 4.23 | 28.2 | -4.94 | -5.34 | -3.26 | -1.96 | -0.04 | 1.22 | -3.9 | -3.53 | -1.94 | -0.26 | 4.33 | -2.52 | -0.6
7 | COc1cccc(-n2ncc3c(N/N=C/c4ccc(C)cc4)ncnc32)c1 | 3.26 | 3.27 | 0.15 | 6.95 | 9.02 | 1.15 | 4.42 | 4.61 | 6.26 | 3.81 | 6.67 | -3.85 | -1.68 | 5.44 | 7.64 | 1.43 | 5.9 | -1.45 | 3.16 | 3.47
8 | COC(=O)c1ccc2c(c1)C(=Cc1cc(Br)c(O)c(Br)c1)C(=O)N2 | 5.46 | 3.56 | -0.06 | 5.88 | 7.6 | 2.64 | 4.68 | 3.43 | 5.81 | 4.05 | 7.78 | -4.19 | -1.41 | 20.2 | 71.1 | -9.64 | -7.81 | 43.6 | 87.4 | 1.25
9 | Nc1nccc(-c2c(-c3ccc(F)cc3)nn3cc(C(F)(F)F)ccc23)n1 | 2.32 | -1.48 | -1.99 | 7.89 | 47.2 | 4.49 | 10.5 | 0.69 | -1.62 | 1.12 | 1.01 | -0.96 | -1.1 | 0.15 | 0.75 | 0.55 | 0.3 | -4.79 | -4.51 | 4.09
10 | O=C1Nc2ccc(-c3cccnc3)cc2C1=Cc1cc(Br)c(O)c(Br)c1 | 1.77 | 1.44 | 1.95 | 5.87 | 7.67 | 1.48 | 1.36 | 1.39 | 3.3 | 2.25 | 2.31 | -1.92 | -2.45 | 11.3 | 55.5 | -8.03 | -3.91 | 35.2 | 77.7 | 5.72
11 | CCn1c(-c2nonc2N)nc2c(C#CC(C)(C)O)nc(OCCNC)cc21 | 4.08 | 0.05 | -0.46 | 6.16 | 7.38 | 2.05 | 2.15 | 4.59 | 5.13 | 3.83 | 6.39 | -3.96 | -2.97 | 5.21 | 4.34 | 1.6 | 1.55 | -2.53 | 3.94 | -1.43
12 | C[C@@H](Oc1cc(-n2cnc3ccc(OCC4CCN(C)CC4)cc32)sc1C(N)=O)c1ccccc1C(F)(F)F | -0.11 | 0.22 | 0.15 | -2.1 | 1.86 | 1.51 | 3.33 | -2.92 | -3.87 | -1.88 | -2.08 | -0.56 | 1.16 | -1.6 | 13.3 | 2.19 | 55.9 | 6.54 | 0.1 | 0.59
13 | Nc1nccc(C#Cc2cncnc2Nc2ccc(OCc3cccc(F)c3)c(Cl)c2)n1 | 1.04 | 0.77 | -0.42 | 2.98 | 7.42 | 0.46 | 4.43 | 1.14 | 4.65 | 0.02 | 3.22 | -1.73 | -2.48 | 2.82 | 4.72 | 1.22 | 4.71 | -2.78 | -0.63 | -2.09

— ChEMBL document CHEMBL1961873, “Compounds: GSK PKIS; Assays: Nanosyn kinase panel” (2012)
